Consider 74 compounds from PubChem BioAssay AID488969 (Vanderbilt High Throughput Screening Facility, 2010).

The full ranking holds about 110,000 compounds; the median of “z-score” is about -0.1, and the highest 2% start at about 2. What follows is part of a selection rich in the highest values, with near analogues and random picks from the rest. Calls of active or inactive are those of the source.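 The calls were made as follows: active = z-score in the third read window above 3 or below -3; inactive = the rest.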

Metabotropic glutamate receptor 8 (Rattus norvegicus), sequence (P70579 whole entry, looked up): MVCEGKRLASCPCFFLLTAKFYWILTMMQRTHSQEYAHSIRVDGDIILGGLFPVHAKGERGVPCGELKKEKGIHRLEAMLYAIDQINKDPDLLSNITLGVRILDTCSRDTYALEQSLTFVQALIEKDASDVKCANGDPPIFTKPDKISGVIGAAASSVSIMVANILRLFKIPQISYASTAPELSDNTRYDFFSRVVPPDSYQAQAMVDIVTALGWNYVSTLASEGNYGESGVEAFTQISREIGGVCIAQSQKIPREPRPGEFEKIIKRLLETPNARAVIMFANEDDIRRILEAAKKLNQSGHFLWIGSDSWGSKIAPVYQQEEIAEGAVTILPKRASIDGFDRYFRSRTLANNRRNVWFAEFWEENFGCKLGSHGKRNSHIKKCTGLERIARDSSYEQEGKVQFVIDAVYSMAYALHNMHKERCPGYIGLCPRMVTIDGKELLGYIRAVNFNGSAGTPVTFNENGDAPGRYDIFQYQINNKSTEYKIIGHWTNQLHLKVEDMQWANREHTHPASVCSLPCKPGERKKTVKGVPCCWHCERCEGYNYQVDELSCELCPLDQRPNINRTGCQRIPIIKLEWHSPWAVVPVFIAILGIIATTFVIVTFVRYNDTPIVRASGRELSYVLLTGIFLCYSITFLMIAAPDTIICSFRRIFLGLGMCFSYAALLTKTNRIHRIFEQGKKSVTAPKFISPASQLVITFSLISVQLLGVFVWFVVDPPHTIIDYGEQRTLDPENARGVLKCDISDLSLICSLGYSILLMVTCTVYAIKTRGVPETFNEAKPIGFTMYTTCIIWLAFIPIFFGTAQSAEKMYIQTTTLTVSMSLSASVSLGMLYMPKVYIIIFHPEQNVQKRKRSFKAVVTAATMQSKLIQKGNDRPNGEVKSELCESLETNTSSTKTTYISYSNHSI

The test addresses Metabotropic glutamate receptor 8 (Rattus norvegicus) (UniProt P70579). Put plainly: rat mGluR8 modulators via GIRK flux, primary screen, cell-based, thallium flux, HTS (AID 488969). Conditions: HEK293 rat mGluR8, GIRK (G protein-gated inwardly rectifying potassium channel) thallium flux, FluoZin2; at 10 µM; stronger effect = higher value; submaximal glutamate (EC20) added with thallium.
`CC1(C)NC(=O)N(CC(O)CN2CCCCC2)C1=O` (centres undefined) returned a z-score of 0.323. The same measure for `O=C(Nc1ccc(Cl)cc1)Nc1cccnc1`: 0.471.

Turning to `CCc1nnc(NC(=O)C2CCCN2S(=O)(=O)c2ccc(F)cc2)s1` (centres undefined), the z-score was 0.145. Compound `CCn1c(SCc2ccc(Cl)cc2Cl)nc2nc3c(cc2c1=O)CCCC3` returned a z-score of -0.163.

`Cc1ccc(C)c(OCCCC(=O)Nc2nccs2)c1` registered a z-score of -0.0356.

Turning to `Cc1ccc2nc(NC(=O)Cc3cccs3)sc2c1`, the z-score is 0.542. `Cc1oc(/C=N/NC(=O)CN(c2ccccc2Br)S(C)(=O)=O)cc1Br` displayed a z-score of -0.262. `CC(=O)c1cccc(N(CC(=O)Nc2cccnc2)S(C)(=O)=O)c1` yielded a z-score of 0.179. Regarding `Cc1cc(/C=C(\C#N)C(=O)Nc2ccccc2)c(C)n1-c1ccc2c(c1)OCO2`, the z-score was -0.335. Consider `CCn1c(=N)n(CCOc2ccc(OC)cc2)c2ccccc21`, for which the z-score is -0.158. The figure for `Cc1ccc(/C=N/n2c(COc3ccccc3)n[nH]c2=S)s1` is 3.29 (active); for `O=C(/C=C/c1ccccc1)C1C(=O)c2ccccc2C1=O` it is 4.21 (active). Take `Cc1ccc2c(c1)NC(=O)C(CC(=O)NCCCN1CCCC1)O2` (centres undefined): the z-score turned out to be 0.515. For the compound `Cn1c(=O)c2c(ncn2CC(=O)N/N=C/C(Br)=C/c2ccccc2)n(C)c1=O`, the z-score is 0.116. For `O=C(NC1CCCCC1)N(Cc1nc2ccccc2c(=O)[nH]1)C1CCCC1`, the z-score is 0.129. In the case of `CC(C)COn1c(=S)[nH]c2ccccc2c1=O`, the z-score is 3.03 (active). In the case of `c1cn(CC2(Cn3ccnc3)COC2)cn1`, the z-score was 3.15 (active). Compound `COc1cc(C)nc(N(Cc2ccccc2)S(=O)(=O)c2ccccc2)n1` displayed a z-score of 2.43. `CCCC(=O)NC(=S)Nc1cccc(Cl)c1N1CCCCC1` had a z-score of 0.12.

On to `COc1ccc(C(C(=O)NC(C)(C)C)N(C(=O)CNC(=O)c2cccs2)c2ccc(C(C)C)cc2)cc1OC` (centres undefined), for which the z-score was -0.16. In turn, `O=C1c2ccccc2C(=O)N1c1ccc(-c2nc3ccccc3o2)cc1` came in with a z-score of 0.248. The same measure for `Cn1nnnc1SCc1nnc(-c2ccc(Cl)cc2)o1`: 2.68. Compound `CCCn1nnnc1NCc1ccc(N2CCCC2)cc1` had a z-score of -0.208.

Regarding `Cc1ccc(C)c(NC(=S)NNC(=O)c2cc3c(s2)CCC(C)C3)c1` (centres undefined), the z-score was 10.3 (active). The figure for `COc1cc2c(cc1OC)CN(S(C)(=O)=O)CC2` is 0.0161; for `Fc1ccc(NC(=S)N2CCCC2)cc1` it is -0.0754. The same measure for `O=C(Nc1ccccc1)C(=O)Nc1ccccn1`: -0.125.

With `c1ccc(CSc2ncnc3c2cnn3Cc2ccccc2)cc1`, the z-score was -0.473. `O=C(CC1Oc2ccccc2NC1=O)NC1CC1` (centres undefined) registered a z-score of 2.19.

Turning to `OCCCCNCc1ccc(OCc2ccccc2)cc1`, the z-score was 0.0747. `CCN(CC)C(=O)CSc1ncnc2c1cnn2Cc1ccccc1` returned a z-score of 0.13. `CCOC(=O)C(CC)n1cnc2c(nnn2-c2ccc(C)cc2)c1=O` (centres undefined) gave a z-score of -0.636.

`CCOC(=O)C1C(=O)C=C(/C=C/c2ccccc2)CC1c1ccc(Cl)cc1` (centres undefined) came in with a z-score of -0.123. Compound `O=C(NNS(=O)(=O)c1ccccc1)c1ccncc1` gave a z-score of -0.151. For `Cc1c(C#N)c2ncn(CC#N)c(=O)c2n1-c1ccccc1`, the z-score was 3.28 (active).

`CC(C)c1ccc(Oc2cccc(C(=O)/C(C#N)=C/N(C)C)c2)cc1` displayed a z-score of -0.286. Regarding `CCCCn1nnc(NC(=S)NC(=O)c2cccs2)n1`, the z-score is 0.0688. `CC(C)CCNC(=O)CO/N=C/c1ccccc1OC(F)F`: the z-score was -0.572. Turning to `Cc1nn(CCC#N)c(NC(=O)c2ccc(Cl)cc2Cl)c1P(=O)(Nc1ccc([N+](=O)[O-])cc1)N1CCOCC1` (centres undefined), the z-score is -0.0204. For the compound `CC(C)(C)c1nnc(N/N=C/c2ccccc2)n(N)c1=O`, the z-score is 2.74.

Regarding `COc1ccc(OC)c(N2Cc3cc(C)c(C)cc3C2)c1`, the z-score is 0.286. On to `O=C(NC(=S)Nc1cccc(Cl)c1N1CCCCC1)c1ccco1`, for which the z-score is 5.38 (active). In turn, `CCC(=O)Nc1nnc(SCCOC)s1` showed a z-score of 0.214.

As for `Cc1ccc2cccc(NC(=S)NC(=O)c3c(Br)cnn3C)c2n1`, the z-score was 0.727. As to `Cc1nccn1CC(O)COc1ccccc1` (centres undefined), the z-score came to -0.0583. Turning to `Fc1c(F)c(F)c(N=Cc2ccc3ncccc3c2)c(F)c1F`, the z-score is 0.201. `CN(C)c1nc(N)nc(CSc2n[nH]c(-c3ccccc3)n2)n1` registered a z-score of -0.00289. On to `O=C(NCCCN1CCN(c2ccccc2)CC1)Nc1ccccc1C(F)(F)F`, for which the z-score was -0.506. With `Cc1cc(N2CCCCC2)nc(NCc2ccccc2)n1`, the z-score was found to be 0.794. The same measure for `O=C(c1ccccc1)c1ccc(OCC(O)CN2CCCCC2)cc1` (centres undefined): 2.13; for `Cc1noc(/C=C/N(C)C)c1S(=O)(=O)N(C)CC(=O)NC1CCCCC1`: 2.18. The figure for `Cc1cccc(NC(=S)NC(C)CCc2ccccc2)c1` (centres undefined) is 0.2; for `O=C(c1ccc(CNc2c(NC3CCCCC3)c(=O)c2=O)cc1)N1CCc2ccccc21` it is -0.164; for `Cc1ccc(/C=N/NC(=O)c2cccc([N+](=O)[O-])c2)o1` it is -0.121. As for `CCCCNC(=S)NC(=O)c1ccc([N+](=O)[O-])cc1`, the z-score is 7.01 (active). In turn, `CCOc1ccc(N2C(=O)CC(Sc3nc(C)cc(C)c3C#N)C2=O)cc1` (centres undefined) came in with a z-score of 0.15. The figure for `CCOCC(=O)Nc1nc2c(s1)C(=O)CC(C)(C)C2` is -0.264; for `CNC(=S)N/N=C(\C)c1ccc(-n2ccnc2)cc1` it is -0.579; for `CCCCNC(=S)Nc1cccc2cnccc12` it is -0.208. `Cc1ccc(NC(=O)c2cc(S(=O)(=O)c3ccccc3)ccc2Cl)cc1`: the z-score worked out at -0.0678. `CC1Oc2ccccc2C=C1/C=N/NC(=O)c1ccccc1O` (centres undefined) returned a z-score of 0.0521. On to `CCOC(=O)Cn1c(=N)n(CCOc2ccc3ccccc3c2)c2ccccc21`, for which the z-score was 1.25. The same measure for `COc1ccc(C(C[N+](=O)[O-])c2c(-c3ccccc3)cc3ccccn23)cc1` (centres undefined): 0.715; for `O=C(NNC(=S)NC1CCCCC1)c1cccc(S(=O)(=O)Nc2ccccc2Cl)c1`: -0.537. For the compound `CCCC(=O)NC1C2CC3CC(C2)CC1C3` (centres undefined), the z-score came to 0.313.

`NC(=O)COC(=O)c1cc(S(=O)(=O)N2CCOCC2)ccc1N1CCCCC1` showed a z-score of -0.0501. The figure for `CCCCc1ccc(S(=O)(=O)NCCc2ccncc2)cc1` is 0.298; for `COC(=O)c1ccc(C(C(=O)NCc2ccccc2)N(Cc2cccs2)C(=O)c2cnccn2)cc1` (centres undefined) it is -0.245. For `COc1ccc(NC(=O)/C=C/C(=O)O)cc1Cl`, the z-score was 0.0641. Consider `COc1cc(/C=C2/SC(N)=NC2=O)ccc1Oc1ccc([N+](=O)[O-])cc1[N+](=O)[O-]`, for which the z-score was -0.644. Consider `O=C(Cc1ccccc1)N/N=C/c1ccc(OCC(=O)Nc2ccccc2)cc1`, for which the z-score is -0.147. With `COc1ccc(CCNC(=O)c2ccc(-c3ccc([N+](=O)[O-])cc3)o2)cc1OC`, the z-score is -0.544. For the compound `FC(F)Oc1ccc(NC(=S)NCc2ccccc2)cc1Cl`, the z-score turned out to be 0.178. `O=C(Nc1cc([N+](=O)[O-])ccc1F)c1cccs1`: the z-score is -0.0753.
